The text below walks through data of PubChem BioAssay.

Assay [1] can be described thus: inhibitors of mutant huntingtin aggregation, primary screen, imaging, exon1htt(103Q)mCFP cells, high-content imaging (AID 483;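 active = visual image review flags a hit and inhibition of aggregation exceeds 20%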;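 also: compound exposure lasted 3 days before fixation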;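 as to nuclei count: percent of the per-plate median nuclei count of sample wells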). To be noted: exon1htt(103Q)mCFP cell line, aggregate imaging, at 2 µM; inhibition of aggregation: stronger effect = higher value; nuclei count: measured here: cell count, toxicity.
Assay [2] can be described thus: DUSP6 inhibitors restoring Erk phosphorylation by chemical complementation, primary imaging in DUSP6-transfected HeLa (AID 609;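 active = compounds giving at least 50% inhibition in the cell-based MKP-3 phosphatase rescue imaging test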;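 as to inhibition: phospho-Erk level distribution per well compared with pooled transfected vehicle control wells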). The note with it: HeLa MKP-3 transfected, phospho-Erk imaging KS statistic, at 10 µM, cells stimulated with TPA for 15 min.
Assay [3] has as its target Dual specificity protein phosphatase 6 (Homo sapiens) (UniProt Q16828). Described as above. To be noted: HeLa MKP-3 transfected, phospho-Erk imaging KS statistic; at 10 µM; stronger effect = higher value; cells stimulated with TPA for 15 min.
The target in assay [4] is Voltage-gated potassium channel subunit beta-2 (Rattus norvegicus) (UniProt P62483). Description: KvBeta enzyme negative modulators, primary screen, biochemical, NADPH fluorescence (AID 622;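 active = fluorescence slope higher than the sample average by over 3 SD, cut at about -0.22 in these data, passing the limit was not always enough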;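 also: slope of raw intensity against log time taken from 70 to 1610 s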). To be noted: recombinant KvBeta, 4-cyanobenzaldehyde reduction, at 10 µM, stronger effect = higher value.
Sequence of Voltage-gated potassium channel subunit beta-2 (Rattus norvegicus) (P62483 whole entry, looked up): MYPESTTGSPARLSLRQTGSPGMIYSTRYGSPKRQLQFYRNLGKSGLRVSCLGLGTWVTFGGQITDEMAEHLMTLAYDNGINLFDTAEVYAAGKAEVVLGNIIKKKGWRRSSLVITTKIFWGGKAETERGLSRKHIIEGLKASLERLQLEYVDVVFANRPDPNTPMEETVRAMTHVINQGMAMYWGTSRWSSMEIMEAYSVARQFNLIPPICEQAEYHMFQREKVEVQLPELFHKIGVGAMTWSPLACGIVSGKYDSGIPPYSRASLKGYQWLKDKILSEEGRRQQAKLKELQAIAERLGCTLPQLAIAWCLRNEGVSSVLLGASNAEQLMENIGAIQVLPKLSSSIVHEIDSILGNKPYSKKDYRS
Assay [5] shares this target. Description: KvBeta positive modulators, primary screen, biochemical, NADPH fluorescence (AID 623;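 active = NADPH fluorescence slope more negative than the mean of all samples by about 3 SD, 99.7% confidence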;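 also: fluorescence intensity change per second fitted from 20 to 320 s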). To be noted: Recombinant KvBeta, NADPH fluorescence decrease slope, 10 min; at 10 µM; stronger effect = lower value.
Assay [6] deals with Alpha-2C adrenergic receptor (Homo sapiens) (UniProt P18825). Description: modulators of alpha2C/GIRK thallium flux, primary screen, cell-based, HEK293 alpha2C/GIRK1/2 (AID 624;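 active = fluorescence slope after compound addition differing from the mean of all screened samples at 99.7% confidence, in either direction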;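 also: slope of fluorescence ratio to pre-addition baseline per second over 15 to 24 s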). The note with it: thallium flux BTC fluorescence, at 10 µM, actives lie on both sides.
Sequence of Alpha-2C adrenergic receptor (Homo sapiens) (P18825 whole entry, looked up): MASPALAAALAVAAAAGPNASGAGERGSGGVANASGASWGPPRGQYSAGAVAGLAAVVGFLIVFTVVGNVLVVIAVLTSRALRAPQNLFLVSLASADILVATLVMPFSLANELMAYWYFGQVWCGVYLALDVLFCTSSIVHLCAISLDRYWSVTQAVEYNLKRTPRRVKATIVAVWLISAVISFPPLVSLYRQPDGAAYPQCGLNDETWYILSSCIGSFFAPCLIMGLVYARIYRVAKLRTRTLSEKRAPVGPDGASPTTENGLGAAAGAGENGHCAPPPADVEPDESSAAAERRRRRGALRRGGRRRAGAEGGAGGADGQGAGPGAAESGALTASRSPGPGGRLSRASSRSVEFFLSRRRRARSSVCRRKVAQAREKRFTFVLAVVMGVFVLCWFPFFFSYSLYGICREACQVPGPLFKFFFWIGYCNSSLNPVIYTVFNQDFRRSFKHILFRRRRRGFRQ
Assay [7] can be described thus: inhibitors of larval lipid processing in zebrafish, primary screen, whole organism, PED6 fluorescence, gall bladder and intestine (AID 686;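 active = a full or partial loss of lipid-probe fluorescence in the fish gall bladder, intestine or both, judged by eye; inactive = no fluorescence loss, or compound toxic to the fish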;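 also: larvae 5 to 7 days old with five fish per well; signal comes from phospholipase A2 cleavage of quenched PED6 carried via bile; overnight exposure to compound and PED6 before scoring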). The note with it: Zebrafish larvae PED6 lipid processing, fluorescence scoring; screened at 20 µM (by protocol).
A short description of assay [8]: inhibitors of Chlamydomonas gravitaxis, primary screen, whole organism, Chlamydomonas reinhardtii, WT vs cilia-less mutant, absorbance, 96-well (AID 463189).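 Also: 0% = wild type cc124 cells in DMSO and 100% = ciliumless bld1 mutant cells.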 To be noted: OD600 absorbance, 2 days, at 10 µM, stronger effect = higher value.
The nature of assay [9]: inhibitors of Sendai virus-induced IRF3 signaling, primary screen, TLR/RLR signaling modifier project, cell-based, Sendai virus stimulus, luciferase, 10K MLSCN set (AID 602276;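 active = inhibition at or above 50% at 10 µM; inactive = inhibition below 50%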;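 also: firefly luciferase from ISG56 promoter only with Renilla not read in this screen; 0% = Sendai virus plus DMSO and 100% = medium plus DMSO without virus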). The note with it: HEK293 RL24 IRF3 luciferase reporter, at 10 µM, stronger effect = higher value. (In a reporter assay the amount or activity of a reporter protein is the signal.)
Assay [10] can be described thus: inhibitors of poly I:C-induced TLR3 signaling, primary screen, cell-based, poly I:C stimulus, luciferase, 10K MLSCN set (AID 602277;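 active = inhibition of the reporter signal at or above 50%; inactive = inhibition below 50%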). To be noted: HEK293-TLR3 RL24 IRF3 luciferase reporter, at 10 µM, stronger effect = higher value.
Assay [11] can be described thus: inhibitors of E-selectin induction by TNFa, primary screen, imaging, HUVEC, immunofluorescence, MLSMR starter and 10KST1 sets (AID 487;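 active = visually confirmed hit in the image check and inhibition above 20%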;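 as to inhibition: signal is fraction of cell area covered by stained E-selectin grains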;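 as to nuclei count: 100% = median nuclei count of all wells on the same plate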). To be noted: HUVEC TNFalpha-induced E-selectin immunofluorescence imaging, at 2 µM; inhibition: stronger effect = higher value; nuclei count: measured here: cell number, toxicity.
Assay [12] addresses Muscarinic acetylcholine receptor M4 (Homo sapiens) (UniProt P08173). Description: compounds altering M4/GIRK thallium flux, either direction, primary screen, M4 allosteric agonist project, cell-based, HEK293 M4/GIRK, BTC-AM (AID 625;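 active = fluorescence slope after compound addition differing from the mean of all tested samples at 99.7% confidence, mostly higher but some lower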;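 also: thallium influx through GIRK channels coupled to M4 in HEK293 cells with BTC-AM dye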). The note with it: at 10 µM, actives lie on both sides.
Setting [13] is: measured here: cell density z-score.
Setting [14] is: measured here: nuclear c-Myc green intensity z-score.
Setting [15] is: measured here: nuclear pErk red intensity z-score, stronger effect = higher value.

SMILES strings stand for the structures. Where “and” joins values, the source holds several entries; their conditions need not be identical. Identical values can stand only once. Calls of active or inactive are those of the source.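 The calls were made as follows, unless noted: active = inhibition at or above 50% relative to wild type and mutant plate controls; inactive = inhibition below 50%.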

Sequence of Muscarinic acetylcholine receptor M4 (Homo sapiens) (P08173 whole entry, looked up): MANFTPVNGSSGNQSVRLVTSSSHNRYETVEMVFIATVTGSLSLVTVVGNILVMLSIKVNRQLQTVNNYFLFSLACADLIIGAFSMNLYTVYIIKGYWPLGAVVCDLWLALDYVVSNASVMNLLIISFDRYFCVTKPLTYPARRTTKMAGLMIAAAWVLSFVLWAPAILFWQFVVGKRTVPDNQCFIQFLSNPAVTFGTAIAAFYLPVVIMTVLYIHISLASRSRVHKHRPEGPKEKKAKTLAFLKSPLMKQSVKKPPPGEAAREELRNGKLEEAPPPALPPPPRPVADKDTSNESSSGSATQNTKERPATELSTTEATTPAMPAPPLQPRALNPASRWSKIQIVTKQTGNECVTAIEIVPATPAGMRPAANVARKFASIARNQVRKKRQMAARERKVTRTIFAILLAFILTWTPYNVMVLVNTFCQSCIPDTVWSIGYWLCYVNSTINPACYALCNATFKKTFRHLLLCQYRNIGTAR
Sequence of Dual specificity protein phosphatase 6 (Homo sapiens) (Q16828 whole entry, looked up): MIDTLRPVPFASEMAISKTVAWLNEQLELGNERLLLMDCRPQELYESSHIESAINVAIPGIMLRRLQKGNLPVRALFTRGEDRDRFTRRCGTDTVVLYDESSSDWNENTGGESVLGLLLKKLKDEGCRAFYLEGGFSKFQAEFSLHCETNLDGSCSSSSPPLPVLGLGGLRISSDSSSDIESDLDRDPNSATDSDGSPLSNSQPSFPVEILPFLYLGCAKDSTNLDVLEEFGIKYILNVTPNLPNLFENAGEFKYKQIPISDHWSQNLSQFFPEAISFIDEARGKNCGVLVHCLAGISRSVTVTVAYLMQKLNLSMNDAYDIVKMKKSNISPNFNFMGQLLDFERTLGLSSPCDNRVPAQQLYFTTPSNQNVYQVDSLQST

On to `CC(=O)O[C@@]12CO[C@@H]1C[C@H](O)[C@@]1(C)C(=O)[C@H](O)C3=C(C)[C@@H](OC(=O)[C@H](O)[C@@H](NC(=O)OC(C)(C)C)c4ccccc4)C[C@](O)([C@@H](OC(=O)c4ccccc4)[C@H]21)C3(C)C`, for which the inhibition of aggregation in assay [1] is -77% (inactive). In assay [1], this molecule registered a nuclei count of 4.4%. The results for the z-score in [2] (setting [13]), in assay [2] (setting [14]) and in assay [2] (setting [15]) were -1.36, 0.683 and 1.58, respectively. Also, the inhibition (in general, the relative decrease from the control value, in per cent) is -9.66% (inactive) in assay [3], 22.5% (inactive) in assay [8], 37.7% (inactive) in [9] and 38.9% (inactive) in assay [10]. Besides, the fluorescence slope in [4] is -0.48 (inactive). For the same molecule, the NADPH fluorescence slope in assay [5] was -5.5e-05 (inactive). For the same molecule, the slope in assay [6] is 0.00555 (inactive). The result in assay [7] was inactive.
On to `CC1=NS(=O)(=O)c2cc(Cl)ccc2N1`, for which the inhibition in assay [11] was -68% (inactive); in assay [3], 19.2% (inactive); in assay [8] it was -5.98% (inactive) and 10.3% (inactive); in assay [9] it was 15.7% (inactive); in assay [10] it was 41.7% (inactive). The nuclei count in [11] was 105%. Also, the figures for the z-score in assay [2] (setting [13]), in assay [2] (setting [14]) and in assay [2] (setting [15]) were 0.557, 0.773 and -0.365, respectively. Moreover, the fluorescence slope in [4] is -0.43 (inactive). For the same molecule, the NADPH fluorescence slope in assay [5] is -5.9e-05 (inactive). In assay [6], the slope was 0.00504 (inactive). In addition, the call in assay [7] was inactive.
With `Nc1nc2c(ncn2COCCO)c(=O)[nH]1`, the inhibition in assay [11] is -45.2% (inactive); in assay [3], 3.45% (inactive); in assay [8], -9.79% (inactive) and -10% (inactive); in [9] it was -1.97% (inactive); in assay [10], 26.2% (inactive). In assay [11], this molecule returned a nuclei count of 98.5%. Also, the results for the z-score in assay [2] (setting [13]), in [2] (setting [14]) and in assay [2] (setting [15]) were -1.3, 0.247 and -1.02, respectively. Moreover, the fluorescence slope in assay [4] is -0.446 (inactive). Also, in assay [5], the NADPH fluorescence slope is -8.2e-06 (inactive). In addition, in assay [6], the slope is 0.00457 (inactive). In assay [7], the molecule was called inactive.
Regarding `CCCOc1cccc(CN2CCCCC2c2cccnc2)c1` (stereo not given), the inhibition in assay [11] was -33.4% (inactive); in assay [3], 5.57% (inactive); in assay [8], -12.9% (inactive). In [11], this molecule showed a nuclei count of 153%. The z-score in assay [2] (setting [13]) is 0.13; in assay [2] (setting [14]) it was 0.714; in assay [2] (setting [15]), -0.468. For the same molecule, the fluorescence slope in assay [4] was -0.369 (inactive); in assay [12] it was 0.00674 (inactive). The NADPH fluorescence slope in assay [5] was 1.8e-06 (inactive). Further, the result in [7] was inactive.
Regarding `O=C(CCN1CCc2ccccc21)c1ccc2c(c1)OCCO2`, the inhibition in assay [11] is -46.2% (inactive); in assay [3], -0.159% (inactive); in assay [8], 3.69% (inactive). The molecule further registered a nuclei count in assay [11] of 144%. Moreover, the z-score was -0.121 in [2] (setting [13]), -0.0206 in assay [2] (setting [14]) and -0.911 in assay [2] (setting [15]). Also, the fluorescence slope in assay [4] was -0.436 (inactive); in [12], 0.00393 (inactive). Moreover, the NADPH fluorescence slope in [5] was -2.2e-05 (inactive). In addition, in assay [7], the molecule was classed as inactive.
As for `Cc1ccc(N2CN=c3s/c(=C\c4cccnc4)c(=O)n3C2)cc1`, the inhibition in [11] is -18.9% (inactive); in [3], 1.75% (inactive); in [8], 36.5% (inactive). The molecule further displayed a nuclei count in assay [11] of 87.4%. Also, the results for the z-score in assay [2] (setting [13]), in [2] (setting [14]) and in assay [2] (setting [15]) were -0.873, 0.442 and 0.633, respectively. For the same molecule, the fluorescence slope in assay [4] was -0.483 (inactive); in assay [12], 0.00552 (inactive). In addition, the NADPH fluorescence slope in [5] is -4.2e-05 (inactive). The outcome in assay [7] was inactive.
In the case of `CCOC(=O)C(OC(=O)c1sc(=S)n(C)c1C)C(C)=O` (stereo not given), the inhibition in assay [11] is -34.4% (inactive); in [3] it was 7.48% (inactive); in assay [8], 63.7% (active). In [11], the nuclei count was 86.4%. Further, the z-score was 0.548 in assay [2] (setting [13]), -0.227 in [2] (setting [14]) and -0.266 in assay [2] (setting [15]). The fluorescence slope was -0.553 (inactive) in assay [4] and 0.00794 (inactive) in [12]. Further, in [5], the NADPH fluorescence slope is -3.9e-05 (inactive). Besides, the call in assay [7] was inactive.
In the case of `Oc1oc(-c2ccccc2)nc1C=NCc1ccncc1`, the inhibition in [11] was 5.8% (inactive); in assay [3], 13.2% (inactive); in [8] it was -10.3% (inactive). This molecule gave a nuclei count in [11] of 104%. The z-score in [2] (setting [13]) was 0.0106; in assay [2] (setting [14]), -0.425; in assay [2] (setting [15]), 0.0699. For the same molecule, the fluorescence slope in assay [4] was -0.353 (inactive); in assay [12], 0.00715 (inactive). In addition, the NADPH fluorescence slope in assay [5] is 7.6e-07 (inactive). The outcome in assay [7] was inactive.
On to `C=CCNc1nc(C2(C)CC3(CC(C)(C)OC3=O)C(=O)O2)cs1` (stereo not given), for which the inhibition in assay [11] is -142% (inactive); in assay [3], -2.07% (inactive); in assay [8] it was 6.21% (inactive). Also, in assay [11], the nuclei count was 155%. Besides, the z-score in assay [2] (setting [13]) is 0.249; in [2] (setting [14]), -0.125; in [2] (setting [15]), -1.68. Further, the fluorescence slope in assay [4] was -0.315 (inactive); in assay [12] it was 0.0082 (inactive). In assay [5], the NADPH fluorescence slope was -1.4e-05 (inactive). Further, the call in assay [7] was inactive.
With `O=C(NCCO)C1(c2ccccc2)CCCC1`, the inhibition in assay [11] was -0.2% (inactive); in [3] it was 20.8% (inactive); in assay [8], -4.89% (inactive). Besides, the nuclei count in [11] came to 87.4%. For the same molecule, the values for the z-score in [2] (setting [13]), in assay [2] (setting [14]) and in assay [2] (setting [15]) were -1.49, 2.28 and -1.5, respectively. The fluorescence slope is -0.406 (inactive) in [4] and 0.00732 (inactive) in [12]. In addition, the NADPH fluorescence slope in assay [5] was -8.2e-06 (inactive). Besides, in assay [7], the outcome was inactive.
Take `CCC(NC(=O)Nc1nnc(C(F)(F)F)s1)(C(F)(F)F)C(F)(F)F`: the inhibition in assay [11] is -242% (inactive); in [3], 18.4% (inactive); in assay [8], 9.74% (inactive). Further, the nuclei count in [11] came to 141%. Also, the z-score was 0.851 in [2] (setting [13]), -0.831 in assay [2] (setting [14]) and 0.704 in [2] (setting [15]). The fluorescence slope in assay [4] is -0.449 (inactive); in [12], 0.00231 (inactive). For the same molecule, in assay [5], the NADPH fluorescence slope was -4.2e-05 (inactive). In [7], the outcome was “inactive; toxic”.
With `Cc1cc(N/C=C/C(=O)c2cccc3ccccc23)no1`, the inhibition is -51% (inactive) in assay [11], 13.2% (inactive) in assay [3] and -11.1% (inactive) in assay [8]. For the same molecule, the nuclei count in [11] stood at 95.6%. Also, the z-score in [2] (setting [13]) was -0.324; in assay [2] (setting [14]), 0.59; in assay [2] (setting [15]), -0.55. The fluorescence slope in assay [4] is -0.396 (inactive); in assay [12], 0.00616 (inactive). Besides, in [5], the NADPH fluorescence slope was -2.3e-06 (inactive). Besides, the call in [7] was inactive.
In the case of `CCOC(=O)C(Oc1ccc(=O)[nH]n1)C(C)=O` (stereo not given), the inhibition in assay [11] is -70.7% (inactive); in assay [3], 22.7% (inactive); in assay [8], -3.15% (inactive). For the same molecule, in assay [11], the nuclei count came out at 105%. Also, the z-score is -0.778 in assay [2] (setting [13]), 0.196 in assay [2] (setting [14]) and -1.16 in [2] (setting [15]). The fluorescence slope is -0.398 (inactive) in assay [4] and 0.00606 (inactive) in assay [12]. In addition, the NADPH fluorescence slope in assay [5] was -7.7e-06 (inactive). Besides, in assay [7], the result was inactive.
With `Cc1cccc(OCC(=O)NCC(=O)n2nc(C)cc2C)c1`, the inhibition in assay [11] was -106% (inactive); in assay [3], -7.79% (inactive); in assay [8], 16.2% (inactive). Moreover, the nuclei count in assay [11] turned out to be 146%. The z-score is -0.336 in [2] (setting [13]), 0.0922 in assay [2] (setting [14]) and 0.78 in assay [2] (setting [15]). Besides, the fluorescence slope in [4] is -0.413 (inactive); in assay [12], 0.00436 (inactive). In addition, in [5], the NADPH fluorescence slope was -9.5e-06 (inactive). In assay [7], the molecule was called inactive.
